Experimental data published in PubChem BioAssay AID1159580 (chemical genetic matrix, 2015).
Several values for one entry are separate records, joined by “and”; a condition that tells them apart may be missing. Identical values can stand only once. The whole screen tested about 5,500 compounds, of which about 2,000 (36%) were called active. Inconclusive results (about 18%) are left out. Rule as the data show it: active = normalized growth mostly below about 0.91 (no sharp cut-off); inconclusive = no clear call, values can overlap the other calls; inactive = mostly above about 0.92. The list shows a part of the results.

Experiment: chemical genetic growth profiling, strain panel (AID 1159580);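 also: tested at 20 µM; growth read once vehicle control cultures reached saturation at 30 °C; 1 = growth at the plate median or of vehicle wells; lower values mean less growth of the strain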
Details: S. cerevisiae deletion strains, growth OD

Measured: normalized growth

CC(=O)OC(C)C[N+](C)(C)C (stereo not given)
inactive: locus YAL013W, strain DEP1, active compounds read low 1.02 and 1 | locus YAL021C, strain ccr4, active compounds read low 1 | locus YAL026C, strain drs2, active compounds read low 1 | locus YAL030W, strain snc1, active compounds read low 1 | locus YAL040C, strain CLN3, active compounds read low 0.999 | locus YBL061C, strain skt5, active compounds read low 1.01 | locus YBR009C, strain hhf1, active compounds read low 1 | locus YBR021W, strain FUR4, active compounds read low 1.03 | locus YBR023C, strain chs3, active compounds read low 1 | locus YBR171W, strain sec66, active compounds read low 0.994 | locus YBR229C, strain ROT2, active compounds read low 1.01 | locus YBR231C, strain swc5, active compounds read low 0.991 | locus YBR279W, strain paf1, active compounds read low 1 | locus YCL011C, strain gbp2, active compounds read low 1.01 | locus YCL016C, strain dcc1, active compounds read low 1.01 | locus YCL029C, strain bik1, active compounds read low 1.01 | locus YCL061C, strain MRC1 (second series), active compounds read low 1 | locus YCL069W, strain vba3, active compounds read low 1 | locus YCR088W, strain abp1, active compounds read low 1.01 | locus YDL005C, strain med2, active compounds read low 1.02 | locus YDL035C, strain GPR1, active compounds read low 1.03 | locus YDL040C, strain nat1, active compounds read low 1 | locus YDL074C, strain BRE1, active compounds read low 1.01 | locus YDL101C, strain DUN1, active compounds read low 1 | locus YDL134C, strain PPH21, active compounds read low 1.02 | locus YDL185W, strain tfp1, active compounds read low 1.02 | locus YDL192W, strain arf1, active compounds read low 1.02 | locus YDR001C, strain nth1, active compounds read low 0.993 | locus YDR069C, strain doa4, active compounds read low 0.988 | locus YDR101C, strain arx1, active compounds read low 0.996 | locus YDR137W, strain rgp1, active compounds read low 0.99 | locus YDR150W, strain NUM1, active compounds read low 1.02 and 0.997 | locus YDR159W, strain sac3, active compounds read low 1 | locus YDR162C, strain NBP2, active compounds read low 1.05 | locus YDR195W, strain ref2 0.982 | locus YDR297W, strain sur2, active compounds read low 1 | locus YDR318W, strain mcm21, active compounds read low 1.01 | locus YDR334W, strain swr1, active compounds read low 0.997 | locus YDR335W, strain msn5, active compounds read low 0.998 | locus YDR363W, strain ESC2, active compounds read low 0.965 | locus YDR388W, active compounds read low 1.02 | locus YDR392W, strain spt3, active compounds read low 1 | locus YDR502C, strain sam2, active compounds read low 1.01 | locus YEL003W, strain gim4, active compounds read low 1.01 | locus YEL037C, strain rad23, active compounds read low 1 | locus YEL061C, strain CIN8 (second series), active compounds read low 0.995 | locus YEL061C, strain CIN8, active compounds read low 1.01 | locus YER002W, strain NOP16, active compounds read low 0.981 | locus YER015W, strain faa2, active compounds read low 0.988 | locus YER016W, strain bim1, active compounds read low 0.994 | locus YER110C, active compounds read low 1.02 | locus YER111C, strain swi4, active compounds read low 1.01 | locus YER155C, strain BEM2 (second series), active compounds read low 0.992 | locus YER155C, strain BEM2, active compounds read low 1.01 | locus YER167W, strain BCK2, active compounds read low 1.02 | locus YFR010W, strain ubp6, active compounds read low 0.989 | locus YGL078C, strain dbp3, active compounds read low 1.02 | locus YGL086W, strain mad1, active compounds read low 1 | locus YGL167C, strain pmr1, active compounds read low 1.01 | locus YGL173C, strain kem1, active compounds read low 1 | locus YGL227W, strain vid30, active compounds read low 0.986 | locus YGL240W, strain doc1, active compounds read low 0.985 | locus YGL248W, strain PDE1, active compounds read low 0.99 | locus YGL253W, strain hxk2, active compounds read low 1 | locus YGR135W, strain pre9, active compounds read low 1.06 | locus YGR252W, strain gcn5, active compounds read low 1.04 | locus YHR013C, strain ard1, active compounds read low 1.02 | locus YHR027C, strain rpn1, active compounds read low 1 | locus YHR030C, strain SLT2, active compounds read low 1.01 and 1.02 | locus YHR079C, strain IRE1 (second series), active compounds read low 1.01 | locus YHR079C, strain IRE1, active compounds read low 1 | locus YHR094C, strain hxt1, active compounds read low 1.02 | locus YHR129C, strain ARP1, active compounds read low 1 | locus YHR142W, strain chs7, active compounds read low 1.01 | locus YHR200W, strain rpn10, active compounds read low 1.02 | locus YIL066C, strain RNR3, active compounds read low 1.02 | locus YIL073C, strain SPO22, active compounds read low 1.13 | locus YIL125W, strain kgd1, active compounds read low 1.01 | locus YIR030C, strain dcg1, active compounds read low 1.01 | locus YJL092W, strain hpr5, active compounds read low 0.993 | locus YJL095W, strain BCK1 (second series), active compounds read low 1.01 | locus YJL095W, strain BCK1, active compounds read low 1.02 and 1.03 | locus YJL115W, strain asf1, active compounds read low 0.995 | locus YJL129C, strain trk1, active compounds read low 0.987 | locus YJL134W, strain LCB3, active compounds read low 1.01 | locus YJL154C, strain vps35, active compounds read low 1.01 | locus YJL164C, strain tpk1, active compounds read low 1.01 | locus YJL166W, strain qcr8, active compounds read low 0.976 | locus YJL168C, strain set2, active compounds read low 1.01 | locus YJL187C, strain SWE1 (second series), active compounds read low 1.02 | locus YJL187C, strain SWE1, active compounds read low 1.01 | locus YJR043C, strain POL32, active compounds read low 1.02 | locus YJR066W, strain TOR1, active compounds read low 0.985 | locus YJR075W, strain HOC1, active compounds read low 1.02 | locus YKL009W, strain mrt4, active compounds read low 1.04 | locus YKL068W, active compounds read low 1.02 | locus YKL085W, strain MDH1 (second series), active compounds read low 1.01 | locus YKL085W, strain MDH1, active compounds read low 1.01 | locus YKL160W, strain elf1, active compounds read low 0.987 | locus YKL190W, strain CNB1, active compounds read low 1.02 | locus YKR001C, strain vps1, active compounds read low 1.02 | locus YKR026C, strain gcn3, active compounds read low 0.985 | locus YKR091W, strain srl3, active compounds read low 0.996 | locus YLL001W, strain dnm1, active compounds read low 0.97 | locus YLL026W, active compounds read low 0.989 | locus YLL041C, strain sdh2, active compounds read low 1.01 | locus YLR027C, strain aat2, active compounds read low 0.989 | locus YLR039C, strain RIC1, active compounds read low 1.06 | locus YLR058C, strain SHM2, active compounds read low 1.01 | locus YLR102C, strain apc9, active compounds read low 1 | locus YLR113W, strain HOG1, active compounds read low 0.981 | locus YLR221C, strain rsa3, active compounds read low 1 | locus YLR258W, strain gsy2, active compounds read low 1 | locus YLR262C, strain YPT6 (second series), active compounds read low 0.994 | locus YLR262C, strain YPT6, active compounds read low 1.05 | locus YLR268W, strain sec22, active compounds read low 1.01 | locus YLR320W, strain mms22, active compounds read low 0.999 | locus YLR330W, strain CHS5, active compounds read low 1.01 | locus YLR342W, strain FKS1 (second series), active compounds read low 1.05 | locus YLR342W, strain FKS1, active compounds read low 1 | locus YLR357W, strain rsc2, active compounds read low 0.981 | locus YLR370C, strain arc18, active compounds read low 1 | locus YLR371W, strain rom2, active compounds read low 1.01 | locus YLR384C, strain iki3, active compounds read low 0.996 | locus YLR418C, strain cdc73, active compounds read low 1.06 | locus YML016C, strain PPZ1, active compounds read low 0.999 | locus YML032C, strain rad52, active compounds read low 1.01 | locus YML120C, strain ndi1, active compounds read low 1 | locus YML124C, strain tub3, active compounds read low 1.01 | locus YMR058W, strain fet3, active compounds read low 0.991 | locus YMR078C, strain ctf18, active compounds read low 1.02 | locus YMR125W, strain sto1, active compounds read low 0.993 | locus YMR129W, active compounds read low 0.993 | locus YMR205C, strain PFK2, active compounds read low 1 | locus YMR223W, strain ubp8, active compounds read low 1.07 | locus YMR231W, strain pep5, active compounds read low 0.994 | locus YMR307W, strain GAS1, active compounds read low 1.03 | locus YNL067W, strain RPL9B, active compounds read low 1.02 | locus YNL071W, strain lat1, active compounds read low 0.999 | locus YNL153C, strain GIM3, active compounds read low 1.01 | locus YNL175C, strain NOP13, active compounds read low 1.01 | locus YNL183C, strain NPR1, active compounds read low 0.969 | locus YNL197C, strain WHI3, active compounds read low 1 | locus YNL209W, strain ssb2, active compounds read low 1 | locus YNL224C, strain SQS1, active compounds read low 0.983 | locus YNL233W, strain BNI4, active compounds read low 1.01 | locus YNL248C, strain rpa49, active compounds read low 0.988 | locus YNL250W, strain rad50, active compounds read low 1.05 | locus YNL271C, strain bni1, active compounds read low 1.02 | locus YNL298W, strain CLA4, active compounds read low 1.02 | locus YNL307C, strain MCK1, active compounds read low 1.03 | locus YNL322C, strain KRE1 (second series), active compounds read low 1.01 | locus YNL322C, strain KRE1, active compounds read low 1.01 | locus YNR049C, strain mso1, active compounds read low 1.01 | locus YNR052C, strain pop2, active compounds read low 1.01 | locus YOL012C, strain htz1 1.09 | locus YOL147C, strain pex11, active compounds read low 1.02 | locus YOR001W, strain rrp6, active compounds read low 0.987 | locus YOR061W, strain CKA2, active compounds read low 1.01 | locus YOR069W, strain VPS5, active compounds read low 1.01 | locus YOR070C, strain gyp1, active compounds read low 1 | locus YOR080W, strain dia2, active compounds read low 1.01 | locus YOR083W, strain WHI5 (second series), active compounds read low 1 | locus YOR083W, strain WHI5, active compounds read low 0.977 | locus YOR106W, strain vam3, active compounds read low 0.994 | locus YOR136W, strain idh2, active compounds read low 1.01 | locus YOR144C, strain elg1, active compounds read low 1.01 | locus YOR184W, strain ser1, active compounds read low 1.02 | locus YOR231W, strain MKK1, active compounds read low 0.947 | locus YOR265W, strain rbl2, active compounds read low 1 | locus YOR270C, strain vph1, active compounds read low 1.02 | locus YOR290C, strain snf2, active compounds read low 0.989 | locus YOR316C, strain cot1, active compounds read low 1.01 | locus YPL051W, strain arl3, active compounds read low 0.999 | locus YPL055C, strain LGE1, active compounds read low 1.02 | locus YPL078C, strain atp4, active compounds read low 0.981 | locus YPL106C, strain sse1, active compounds read low 1.01 | locus YPL240C, strain hsp82, active compounds read low 1 | locus YPL241C, strain CIN2, active compounds read low 1 | locus YPL256C, strain CLN2, active compounds read low 1.03 | locus YPR119W, strain clb2, active compounds read low 1.01 | locus YPR141C, strain kar3, active compounds read low 1.01 | locus YPR163C, strain tif3, active compounds read low 1.02 | locus YPR167C, strain met16, active compounds read low 1.01 | strain wtn01, active compounds read low 1
